Bioassay records as filed in PubChem.
A selection: hits, their analogues and other compounds. The true share with any hit is near 2.9%.
IP6K1 inh – Primary qHTS assay for small molecule inhibitors of Inositol hexaphosphate kinase 1 (IP6K1); Inositol hexakisphosphate kinase 1 (Homo sapiens), Q92551; IP6K1 kinase, ADP-Glo luminescence, 2 h; active compounds read low; activity change, % (series mostly up to about 58 µM); hit rate 0.81% among 140,000; AID 1645851, 2021; in the data active means activity change below about -25%; further: on the % scale 0 is the no-effect control and ±100 the full control effect
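ADP-Glo luminescence measures ADP made by human IP6K1 during a 2 h RT reaction with ATP/IP6 (mix at 1.3 mM/130 uM); top library doses 57.5 and 19.1 uM final.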
SNCA viab count – GF-AFC viability counterscreen for inhibitors of alpha-synuclein gene (SNCA) expression | AID 1671193, 2021 | hit rate 0.12% among 150,000 | HEK-293-SNCA-luc viability, GF-AFC fluorescence, 24 h | Potency, µM (highest dose often 57.1 µM), without a hit: at the highest dose activity change, negative = cytotoxicity, usual class: cytotoxic;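 further: potency means the concentration at half of the fitted maximal effect; 0% = DMSO-treated cells and -100% = medium-only wells without cells; nearly all actives have a fitted effect of over 30% in size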
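HEK-293-SNCA-luc cells (1500/well) plated 24 h, then exposed 24 h to a dilution series; GF-AFC added 30 min at 37C, fluorescence 405/540 nm; normalised to medium-only and DMSO wells, Hill fit.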
KDM5B inh – Primary screen for KDM5B Histone Demethylases FDH-coupled qHTS; Lysine-specific demethylase 5B (Homo sapiens), Q9UGL1; KDM5B demethylase, FDH-coupled NADH fluorescence (FDH is formaldehyde dehydrogenase); Potency, µM (highest dose often 57.7 µM), most hits filed as inhibitors; hit rate 2.6% among 220,000; further: potency means the concentration at half of the fitted maximal effect; 0% is about no effect; nearly all actives have a fitted effect of over 70% in size
Target sequence (Q9UGL1 whole entry, looked up): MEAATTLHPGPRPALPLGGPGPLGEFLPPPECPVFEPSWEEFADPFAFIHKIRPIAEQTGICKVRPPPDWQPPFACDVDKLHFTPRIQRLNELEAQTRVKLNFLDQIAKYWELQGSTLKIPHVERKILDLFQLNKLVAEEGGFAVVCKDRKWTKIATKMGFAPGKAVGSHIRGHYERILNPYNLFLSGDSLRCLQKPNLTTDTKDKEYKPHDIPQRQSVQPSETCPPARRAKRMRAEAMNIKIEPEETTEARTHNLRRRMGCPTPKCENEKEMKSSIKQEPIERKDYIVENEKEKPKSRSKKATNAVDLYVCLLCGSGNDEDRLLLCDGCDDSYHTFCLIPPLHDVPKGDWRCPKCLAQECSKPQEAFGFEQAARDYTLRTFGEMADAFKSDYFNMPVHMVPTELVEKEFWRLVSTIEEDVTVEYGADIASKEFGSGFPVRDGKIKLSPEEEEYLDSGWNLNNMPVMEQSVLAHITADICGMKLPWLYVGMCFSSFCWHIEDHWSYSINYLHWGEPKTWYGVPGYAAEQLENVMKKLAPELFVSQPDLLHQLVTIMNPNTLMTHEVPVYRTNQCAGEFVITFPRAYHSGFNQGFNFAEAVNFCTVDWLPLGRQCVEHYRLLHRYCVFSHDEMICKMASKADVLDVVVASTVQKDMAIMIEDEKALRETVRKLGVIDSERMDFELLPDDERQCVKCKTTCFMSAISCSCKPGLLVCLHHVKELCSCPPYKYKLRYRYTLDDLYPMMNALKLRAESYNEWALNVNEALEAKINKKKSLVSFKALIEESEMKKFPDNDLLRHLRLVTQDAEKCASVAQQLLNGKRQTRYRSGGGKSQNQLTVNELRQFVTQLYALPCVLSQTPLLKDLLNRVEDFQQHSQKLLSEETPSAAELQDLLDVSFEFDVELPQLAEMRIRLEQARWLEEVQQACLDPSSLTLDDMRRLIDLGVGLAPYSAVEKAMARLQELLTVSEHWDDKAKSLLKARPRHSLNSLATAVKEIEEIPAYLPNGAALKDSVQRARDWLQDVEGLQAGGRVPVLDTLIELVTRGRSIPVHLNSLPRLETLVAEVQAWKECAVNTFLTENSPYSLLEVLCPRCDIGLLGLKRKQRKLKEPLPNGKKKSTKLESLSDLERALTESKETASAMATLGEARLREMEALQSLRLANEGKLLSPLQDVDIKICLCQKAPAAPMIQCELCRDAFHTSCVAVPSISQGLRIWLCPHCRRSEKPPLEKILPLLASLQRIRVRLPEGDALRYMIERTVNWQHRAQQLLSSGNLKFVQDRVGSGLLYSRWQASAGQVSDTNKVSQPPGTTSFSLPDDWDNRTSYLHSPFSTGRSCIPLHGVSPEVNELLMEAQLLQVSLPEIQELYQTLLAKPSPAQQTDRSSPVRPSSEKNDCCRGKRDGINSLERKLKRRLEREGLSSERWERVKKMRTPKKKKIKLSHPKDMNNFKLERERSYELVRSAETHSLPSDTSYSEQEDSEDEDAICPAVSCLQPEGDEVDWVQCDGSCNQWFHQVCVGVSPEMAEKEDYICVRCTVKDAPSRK
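Inhibition is measured as reduced NADH fluorescence generation from FDH coupling to formaldehyde release. Truncated KDM5BΔAP at 200 nM final acts on H3K4me3 peptide (12.5 µM in substrate mix) in pH 7.5 HEPES buffer with Tween-20, 30 min, room temperature.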
SNCA expr inhib – Primary qHTS assay for inhibitors of alpha-synuclein gene (SNCA) expression; HEK-293 SNCA-luciferase knock-in, luminescence, 24 h; Potency, µM (top dose mostly 57.2 µM), without a hit: at the top dose activity change, negative = inhibition, usual class: inhibitors; hit rate 0.17% among 140,000;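 further: potency means the concentration at half of the fitted maximal effect; plate controls were DMSO cells for no effect and cell-free wells for full effect; nearly all actives have a fitted effect of over 45% in size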
Starred values were filed as active, the others as inactive; i = inactive; ? = inconclusive; nt = no result shown; ! = not active in a repeat; [ ] = another dose, or the depositor's remark. Unless noted, the call rests on the fitted dose curve; in most records, active means well fitted curve in the direction sought with a large enough effect; inconclusive means small, poorly fitted or top-dose-only effect, or another doubt; inactive means no such curve, though single readings can be large; an effect the other way counts as inactive or inconclusive.

SMILES | IP6K1 inh | SNCA viab count | KDM5B inh | SNCA expr inhib
COc1ccc(-c2cc(-c3c(C)noc3C)cc3c2C(=O)N(C)C3)cn1 | 16.1 | -14.9%[87.6 µM] | 31.6µM* | -15.9%[87.6 µM]
CC(=O)Nc1ccc(CN2CCn3c(nnc3C3CCNCC3)C2)cc1 | 3.7 | -27.8%[87.6 µM] | 12.6µM* | -1.2%[87.6 µM]
O=C(CCc1ccc(-c2ccc(Cl)cc2)[nH]1)N[C@@H]1C[C@@H]2OCC[C@@H]21 | 1.0 | -6.5% | 31.6µM* | 13.5%
CC(C)Cn1c(/C=C/c2ccc(F)cc2)nc2ccccc21 | 3.5 | -19.7% | ? | -19.6%
CCOCCN1C(=O)COC[C@@H]1[C@H](O)c1ccc(NC(=O)c2ccc(OC)cc2)cc1 | -13.4 | -1.6%[87.6 µM] | i | -8.5%[87.6 µM]
O=C(CC1NCCNC1=O)OC1CCCCC1 (centres undefined) | -11.5 | 0.1% | i | 7.8%
COc1ccc(NC(=O)N2CCC(Oc3ncccc3C(=O)N3CCCCC3)C2)c(C)c1 (centres undefined) | 13.2 | -20.9% | i | -5.5%
CCN(Cc1ccccc1)C(=O)C1CCN(S(=O)(=O)c2c(C)noc2/C=C/c2ccc(C)cc2)CC1 | 6.4 | 6.6% | ? | -2.4%
C[S+](=O)([O-])NC1CCN(c2nc3ncccc3o2)CC1 | -12.3 | 18.1%[87.6 µM] | 35.5µM*! | ?
CN(C)CC(=O)N1CCC2(C1)CN(C)c1ccc(C(=O)Nc3ccccc3)cc12 (centres undefined) | 17.7 | 3.5%[87.6 µM] | ? | 4.0%[87.6 µM]
COc1ccc(-c2cc(-c3ccc4cn[nH]c4c3)cn3cncc23)cn1 | -8.4 | -6.7%[87.6 µM] | 10µM* | ?
CNC(=O)[C@@H]1CN(C(=O)c2cc3cc(OC)ccc3[nH]2)C[C@H]1COC | 6.6 | -0.8% | 31.6µM* | -7.6%
Cc1nc(-c2ccccc2)n(Cc2nc(-c3ccc(OC(C)C)cc3)oc2C)c(=O)c1CCO | -1.7 | -2.3% | ? | -5.3%
O=C(NCCc1ccc(Cl)cc1)c1nc(-c2ccccc2)c2ccccn12 | 9.2 | 6.6% | 28.2µM* | -11.4%
COc1ccc(C(=O)Nc2nc3c(s2)C[C@@H]2[C@](C)(CO)[C@H](O)CC[C@@]2(C)[C@@H]3CC(=O)N(C)Cc2ccccc2)cc1 | 2.2 | ? | ? | ?
NCCC(=O)Nc1cc(F)ccc1F | nt | nt | i | nt
Cc1ccsc1C(=O)N1CCCN(C)c2ccccc21 | -6.1 | 0.3% | i | 29.2%
O=C(CCNc1c(-c2cccc(F)c2)nc2cnccn12)NCc1ccccc1 | 9.0 | ? | 25.1µM* | 23.2%
C[C@]1(O)CCN(Cc2ccc(-c3ccccc3C#N)o2)C[C@@H]1O | 13.1 | 8.0% | 25.1µM* | 1.8%
COc1ccc(-c2nc(CSCC(=O)N3CCN(c4cc(Cl)ccc4C)CC3)c(C)o2)cc1 | 5.9 | ? | ? | ?
O=c1ncn(Cc2ccccc2)c2ccc(-c3ccsc3)nc12 | 1.9 | 2.4%[87.6 µM] | 35.5µM* | 6.2%[87.6 µM]
Cn1c(C(=O)NCC2CC2)nc2nc(-c3ccccc3)c(Cl)cc21 | 3.2 | 1.4%[87.6 µM] | 39.8µM* | -28.9%[87.6 µM]
CC(C)CNc1ccc2c(n1)C(C)(C(=O)N1CCC1)CN(Cc1ccccc1)C2 (centres undefined) | 3.6 | ? | 28.2µM* | 9.6%[87.6 µM]
Cc1ccc2nc(CSc3ccc4ccccc4n3)cc(=O)n2c1 | nt | nt | i | nt
Cc1ccc(NC(=O)Cn2c(C)cc3nc4n(c(=O)c32)CCC4)c(C)c1 | 2.5 | -5.3% | i | 31.4%
SMILES | IP6K1 inh | SNCA viab count | KDM5B inh | SNCA expr inhib
COc1ccc(-c2ccc3nnc(CNC(=O)c4ccc(OC)cc4C)n3n2)cc1 | 13.1 | -6.3% | 28.2µM* | -12.8%
COCCN1CCCC1c1nc(C2CN(C(=O)c3ccccc3OC)C2)no1 (centres undefined) | 10.5 | 1.5%[12.5 µM] | i | ?
O=C1CN(C(=O)Cn2ccc3ccccc32)CCN1 | nt | nt | i | nt
CN1CCOc2c(C(=O)NCc3cccnc3)cc(-c3ccccc3)cc21 | -14.0 | -25.7%[87.6 µM] | 28.2µM* | -18.3%[87.6 µM]
COc1ccccc1-c1cn(C)c(=O)n2cc(CN3CCNC(=O)C3)nc12 | 1.6 | 0.5%[87.6 µM] | ? | 4.5%[87.6 µM]
Cc1cc(C)n(C(C)CC(=O)Nc2ccc(C)c(F)c2)n1 (centres undefined) | -6.1 | 7.0% | i | 10.1%
CC(=O)N1CCN(c2nc3ncccc3o2)CC1 | -1.3 | 9.8%[87.6 µM] | 31.6µM* | 0.6%[87.6 µM]
CCN(Cc1ccccc1)C(=O)CCC1CCN(S(=O)(=O)c2ccccc2)CC1 | 14.8 | 2.7% | 25.1µM* | -29.0%
COc1ccc(C2(C(=O)N3CCC4(CC3)CC(N3CCOCC3)CCO4)CC2)cc1 (centres undefined) | 7.0 | -0.2% | i | -8.1%
Cc1ccccc1N1Cc2c(NC3CCCCC3)ncnc2N(C)CC1=O | -4.3 | 4.6% | i | 50.7%
COc1ccc(-c2nc3c(c(=O)[nH]2)CCN(C(=O)COc2ccccc2C)C3)cc1 | 1.9 | -13.3% | 25.1µM* | 0.5%
C=CCNc1ccccc1C(=O)NC(C(=O)O)c1c(C)n[nH]c1C (centres undefined) | -4.8 | 3.3% | 28.2µM* | -23.5%
Cc1cccc(-c2nocc2CCC(=O)NC2CCN(Cc3ccccc3)CC2)c1 | 13.3 | 5.1% | i | 116.7%
Cc1ccc(-c2cc3c(=O)n(CCNC(=O)c4cnccn4)ccn3n2)cc1C | -0.1 | 0.3% | 22.4µM* | -4.8%
Cc1ccc(NC(=O)N2CCc3c(c4ccccc4n3C)C2)cc1C | -1.8 | 3.8% | 31.6µM* | -22.7%
COc1ccc(NC(=O)N2CCc3c(C(=O)NCCCN(C)C)cccc32)cc1 | -7.1 | 4.2% | i | ?
COCC[C@]1(O)CCN(C(=O)CCCc2ccccc2)C[C@H]1C | 5.7 | 4.7% | i | 110.8%
COc1ccc(-n2nc3n(c2=O)CCN(C(=O)c2ccc(C)cc2)C3)cc1 | 6.9 | -0.2% | i | 29.9%
Cn1c(NCc2ccco2)nc2c1c(=O)n(Cc1cccc(Br)c1)c(=O)n2C | nt | nt | i | nt
O=C(Cc1ccccc1F)N1CCCN(c2cc(-c3ccc(Cl)cc3)[nH]n2)CC1 | -10.3 | ? | 10µM* | -10.8%
O=C(NCCc1noc(-c2ccccc2)n1)C1NCCc2[nH]cnc21 (centres undefined) | 18.1 | -13.6% | 35.5µM* | 4.9%
Cc1ccsc1C(=O)N1C[C@@H]2CCCN3CCC[C@@H]([C@H]23)[C@H]1CCCC(=O)N1CCOCC1 | 13.7 | 5.1% | i | -9.8%
O=C(Nc1cccc(C(F)(F)F)c1)N[C@H]1[C@H](O)[C@@H](N2CCCC2)[C@@H]2OC[C@H]1O2 | 4.4 | -13.4%[87.6 µM] | i | -0.2%[87.6 µM]
